The source of these data is PubChem BioAssay (NCI).

About 83,000 compounds went through this panel and 20% of them were active in at least one assay; those are over-represented in the sample as a whole.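 Activity criterion: percent growth below 10, measured after cells in 96-well plates were exposed to a single compound concentration for 48 hours.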 Calls of active or inactive are those of the source.

The first experiment relates to NCI-H226 lung. Nature of the experiment: NCI-60 one-dose screen, 48 h (100 = growth as untreated, 0 = no growth, -100 = all killed). Particulars: 10 µM unless noted.
Take `CCCCCCNC(=O)Oc1ccc(/C(=C(\C)c2ccccc2)c2ccc(OCCN(CC)CC)cc2)cc1`: the growth is 82.6% (inactive). The same measure, in the same setting: then `O=[N+]([O-])c1c(F)cccc1Nc1cccc(F)c1`, with 94.7% (inactive); and `Nc1ccc2c(c1)C(=O)NC2=O`, with 96.2% (inactive); and `CC(C)[C@@H]1CC[C@]2(C(=O)NCCCCN=C(N)N)CC[C@]3(C)[C@H](CC[C@@H]4[C@@]5(C)CCC(=O)C(C)(C)[C@@H]5CC[C@]43C)[C@@H]12`, with 84.1% (inactive). On the same count and under the same terms, then `CCc1ccccc1NC(=O)c1sc2nc3c(cc2c1N)C(=O)CCC3`, with 67.3% (inactive); and `O=C1c2c[n+](Cc3ccccc3)ccc2-c2nc3ccccc3c3ccnc1c23`, with -92.2% (active); and `CCN(C(=O)CN1CCN(c2cc3c(cc2F)c(=O)c(C(=O)O)cn3CC)CC1)c1nc(-c2ccccc2)cs1`, with 18.2% (inactive). Regarding `O=C(Nc1ccc(F)cc1)Nc1ccc(CCO)cc1`, the growth is 107% (inactive). Still for that read-out and setting: then `CCCNc1nc(SC)nc(-c2cccc(N)c2)c1C#N`, with 93.9% (inactive); and `CC/C(=C(\c1ccc(O)cc1)c1ccc(OCCN(C)CCN(C)C(=O)CCCCC(=O)c2c(C)[nH]c(/C=C3\N=C(c4ccc[nH]4)C=C3OC)c2C)cc1)c1ccccc1`, with 90.5% (inactive); and `c1c2c(cc3c1OCO3)Cc1cc3c(cc1Cc1cc4c(cc1C2)OCO4)OCO3`, with 105% (inactive). With `C(=N\Nc1nnn(Cc2ccccc2)n1)/c1ccccc1`, the growth is 85% (inactive). `NS(=O)(=O)N(c1cc(C(F)(F)F)cc(C(F)(F)F)c1)C1CCN(Cc2ccc(F)cc2)CC1`: the growth is 69.3% (inactive).

Take `CC(=O)Oc1cc2cnc3c4cc(OC(C)=O)c(OC(C)=O)cc4ccc3c2cc1OC(C)=O`: the growth is 36.4% (inactive). For `O=C1C=CC(Nc2ccccc2[N+](=O)[O-])C1Nc1ccccc1[N+](=O)[O-]` (stereo unspecified), the growth is -41.7% (active). Still for that read-out and setting: then `O=C(COCc1c(-c2ccccc2)no[n+]1[O-])Nc1ccc(C(=O)/C=C/c2ccc3c(c2)OCO3)cc1`, with 96.6% (inactive); and `CCOC(=O)c1c2c(n3ccc(NC(=O)CCN4CCOCC4)cc13)C(=O)c1ncccc1C2=O`, with 78.5% (inactive); and `COc1cc2c(=O)n(CC3CCCCC3)c3c4cc[nH]c4ncc3c2cc1OC`, with 34.5% (inactive).

As for `COc1ccc(-c2cc(=O)[nH]c3c(OC)c4ccccc4c(OC)c23)cc1`, the growth was 39.9% (inactive).

On to `Cn1c(=O)c2[nH]c(C(O)C(O)C(O)C(O)CO)nc2n(C)c1=O` (stereo unspecified), for which the growth was 95.1% (inactive).

As for `C=C1CCC2C3(C)COC(c4ccc(OC)cc4Br)OC3CCC2(C)C1/C=C/C1=CCOC1=O` (stereo unspecified), the growth is 63.1% (inactive). Still for that read-out and setting: then `COc1ccc(-c2cn3c(ccc4ccccc43)n2)cc1`, with 88% (inactive); and `Cc1ccc(Nc2c(C(N)=O)cnc3ccc(-c4csc(N)n4)cc23)cc1`, with 88.3% (inactive); and `CCN(CC)CC#CCOC(=O)[C@]1(C)CCC[C@@]2(C)[C@H]1CC(C=O)=C1C=C(C(C)C)CC[C@@H]12`, with 76% (inactive).

Turning to `CCCCCCCCCCCCS(=O)CC(C)O` (stereo unspecified), the growth was 110% (inactive). Turning to `c1ccc2sc(SCCCn3ccnc3)nc2c1`, the growth is 74.8% (inactive).

As to `CCCCCCCCCCCCCCCCCCNC(=O)[C@H]1CSC(c2ccc(OC)c(F)c2)N1` (stereo partly specified), the growth is -68% (active). In the case of `O=C(/C=C\c1cccc([N+](=O)[O-])c1)c1ccccc1`, the growth is 70.3% (inactive).

In another experiment the test system is NCI-H322M lung. Described as above. Particulars: 10 µM unless noted.
As to `O=C1c2cc3c(cc2-c2c1c1cc(Cl)c(Cl)cc1c(=O)n2CCCn1ccnc1)OCO3`, the growth is 22.9% (inactive). Same read-out and setting: next, `CCCCCCCCOC(=O)CC[C@@H](C)[C@H]1CC[C@H]2[C@@H]3[C@H](OC(=O)CCN)C[C@@H]4C[C@H](OC(=O)CCN)CC[C@]4(C)[C@H]3C[C@H](OC(=O)CCN)[C@]12C`: 71.4% (inactive); `COc1ccc(-c2cnoc2-c2cc(OC)c3c(c2)OCCO3)cc1`: 45% (inactive); `Cc1nn(-c2ccccc2)c2nc(C)n(-c3ccc(Br)cc3)c(=O)c12`: 51.3% (inactive). On to `CCN(CC)CC(C)(C)C(=O)/C=C/c1ccccc1`, for which the growth is 67.7% (inactive). As to `Cc1ccc2cnc(N)c(C#Cc3cncc(C(=O)Nc4ccc(CN5CCN(C)CC5)c(C(F)(F)F)c4)c3)c2c1`, the growth is -97.2% (active). The same measure, in the same setting: next, `C[C@H](CCC(=O)O)[C@H]1CC[C@H]2[C@@H]3CC[C@@H]4/C(=C\c5ccco5)C(=O)/C(=C\c5ccco5)C[C@]4(C)[C@H]3CC[C@]12C`: 95.6% (inactive). For the molecule `COc1ccc(-c2cc(-c3ccc(N(C)C)cc3)nc(NC(=O)c3ccncc3)n2)cc1`, the growth was 87.8% (inactive). On the same count and under the same terms, next, `COc1ccc2c(c1)C(=O)/C(=C/c1cccc(OCC(=O)Nc3nc4c(s3)CCCC4)c1)O2`: 82.5% (inactive); `Cc1nc2sc(C(=O)Nc3cccc4c3OCCO4)c(N)c2cc1C(C)O` (stereo unspecified): 62.8% (inactive); `CCCCCCNC(=O)Oc1ccc(/C(=C(\C)c2ccccc2)c2ccc(OCCN(CC)CC)cc2)cc1`: 90% (inactive). Still for that read-out and setting: then `O=[N+]([O-])c1c(F)cccc1Nc1cccc(F)c1`, with 108% (inactive); and `Nc1ccc2c(c1)C(=O)NC2=O`, with 108% (inactive).

Consider `CC(C)[C@@H]1CC[C@]2(C(=O)NCCCCN=C(N)N)CC[C@]3(C)[C@H](CC[C@@H]4[C@@]5(C)CCC(=O)C(C)(C)[C@@H]5CC[C@]43C)[C@@H]12`, for which the growth is 73.8% (inactive). Still for that read-out and setting: then `CCc1ccccc1NC(=O)c1sc2nc3c(cc2c1N)C(=O)CCC3`, with 46.3% (inactive); and `O=C1c2c[n+](Cc3ccccc3)ccc2-c2nc3ccccc3c3ccnc1c23`, with -17.8% (active). The same measure, in the same setting: then `CCN(C(=O)CN1CCN(c2cc3c(cc2F)c(=O)c(C(=O)O)cn3CC)CC1)c1nc(-c2ccccc2)cs1`, with 17.7% (inactive); and `O=C(Nc1ccc(F)cc1)Nc1ccc(CCO)cc1`, with 97.7% (inactive); and `CCCNc1nc(SC)nc(-c2cccc(N)c2)c1C#N`, with 95.8% (inactive).

For `CC/C(=C(\c1ccc(O)cc1)c1ccc(OCCN(C)CCN(C)C(=O)CCCCC(=O)c2c(C)[nH]c(/C=C3\N=C(c4ccc[nH]4)C=C3OC)c2C)cc1)c1ccccc1`, the growth was 88.7% (inactive). The same measure, in the same setting: next, `c1c2c(cc3c1OCO3)Cc1cc3c(cc1Cc1cc4c(cc1C2)OCO4)OCO3`: 109% (inactive); `C(=N\Nc1nnn(Cc2ccccc2)n1)/c1ccccc1`: 86% (inactive); `NS(=O)(=O)N(c1cc(C(F)(F)F)cc(C(F)(F)F)c1)C1CCN(Cc2ccc(F)cc2)CC1`: 81.7% (inactive).

For the molecule `CC(=O)Oc1cc2cnc3c4cc(OC(C)=O)c(OC(C)=O)cc4ccc3c2cc1OC(C)=O`, the growth is 5.6% (active). Same read-out and setting: next, `O=C1C=CC(Nc2ccccc2[N+](=O)[O-])C1Nc1ccccc1[N+](=O)[O-]` (stereo unspecified): 79.1% (inactive). Still for that read-out and setting: next, `O=C(COCc1c(-c2ccccc2)no[n+]1[O-])Nc1ccc(C(=O)/C=C/c2ccc3c(c2)OCO3)cc1`: 113% (inactive); `CCOC(=O)c1c2c(n3ccc(NC(=O)CCN4CCOCC4)cc13)C(=O)c1ncccc1C2=O`: 14.3% (inactive). Still for that read-out and setting: next, `COc1cc2c(=O)n(CC3CCCCC3)c3c4cc[nH]c4ncc3c2cc1OC`: 59% (inactive). As to `COc1ccc(-c2cc(=O)[nH]c3c(OC)c4ccccc4c(OC)c23)cc1`, the growth was 41.8% (inactive). On the same count and under the same terms, next, `Cn1c(=O)c2[nH]c(C(O)C(O)C(O)C(O)CO)nc2n(C)c1=O` (stereo unspecified): 93.7% (inactive). As to `C=C1CCC2C3(C)COC(c4ccc(OC)cc4Br)OC3CCC2(C)C1/C=C/C1=CCOC1=O` (stereo unspecified), the growth is 97.6% (inactive). On to `COc1ccc(-c2cn3c(ccc4ccccc43)n2)cc1`, for which the growth is 87.3% (inactive). Regarding `Cc1ccc(Nc2c(C(N)=O)cnc3ccc(-c4csc(N)n4)cc23)cc1`, the growth was 108% (inactive). Still for that read-out and setting: next, `CCN(CC)CC#CCOC(=O)[C@]1(C)CCC[C@@]2(C)[C@H]1CC(C=O)=C1C=C(C(C)C)CC[C@@H]12`: 94.5% (inactive); `CCCCCCCCCCCCS(=O)CC(C)O` (stereo unspecified): 119% (inactive); `c1ccc2sc(SCCCn3ccnc3)nc2c1`: 98.7% (inactive). Consider `CCCCCCCCCCCCCCCCCCNC(=O)[C@H]1CSC(c2ccc(OC)c(F)c2)N1` (stereo partly specified), for which the growth was 38.4% (inactive). Still for that read-out and setting: then `O=C(/C=C\c1cccc([N+](=O)[O-])c1)c1ccccc1`, with 96.1% (inactive).
